According to PubChem BioAssay AID588342 (National Center for Advancing Translational Sciences (NCATS), 2011):
Among all 360,000 compounds or so, about 25,000 (6.9%) were called active. Not shown: some 9% with an inconclusive outcome. The list comes from a sample in which actives are over-represented; it also holds similar structures and randomly drawn compounds. A number with no mark means an inactive call. Calls follow the shape of the dose curve; as a rule, active = well fitted inhibition curve with a large enough effect; inconclusive = small, poorly fitted or top-dose-only effect; inactive = flat fitted curve, though single readings scatter.

Molecular target: Luciferin 4-monooxygenase (Photinus pyralis) (UniProt P08659)
Sequence (P08659 whole entry, looked up): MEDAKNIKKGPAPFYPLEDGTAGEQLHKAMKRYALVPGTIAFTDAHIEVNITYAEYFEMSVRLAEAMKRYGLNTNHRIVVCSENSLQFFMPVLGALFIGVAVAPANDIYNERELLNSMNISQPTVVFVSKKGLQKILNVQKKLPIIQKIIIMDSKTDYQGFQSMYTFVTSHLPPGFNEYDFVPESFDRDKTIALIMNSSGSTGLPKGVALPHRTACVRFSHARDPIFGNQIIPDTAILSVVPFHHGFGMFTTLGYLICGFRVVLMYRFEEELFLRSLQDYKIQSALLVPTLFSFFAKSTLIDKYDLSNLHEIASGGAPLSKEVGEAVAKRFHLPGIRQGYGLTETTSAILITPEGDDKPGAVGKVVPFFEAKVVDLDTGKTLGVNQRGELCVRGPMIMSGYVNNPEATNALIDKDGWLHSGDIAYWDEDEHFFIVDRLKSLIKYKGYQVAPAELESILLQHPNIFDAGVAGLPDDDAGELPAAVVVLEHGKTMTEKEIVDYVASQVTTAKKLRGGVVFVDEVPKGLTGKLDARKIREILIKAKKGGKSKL
Test: qHTS profiling assay for firefly luciferase inhibitor/activator using purifed enzyme and Km concentrations of substrates (counterscreen for miR-21 project); also: nearly all actives have a fitted effect of over 55% in size;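 as to activity change, negative = inhibition: plate controls were vehicle for no effect and reference inhibitor for full effect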
Conditions: purified FLuc, luminescence inhibition; series mostly up to 57.5 µM; activity change, negative = inhibition: at the top concentration
Method in brief: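 Purified P. pyralis luciferase, 10 nM final, with Km-level 10 uM D-luciferin and 10 uM ATP in 50 mM Tris acetate pH 7.5, 10 mM Mg acetate, 0.01% Tween-20, 0.05% BSA; 6-point qHTS titration about 60 µM downward; luminescence read.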
Potency is read from the fitted curve at half-maximal effect.

Row | Structure (SMILES) | activity change, negative = inhibition | Potency
1 | Cc1ccc(-c2cc(-c3coc4ccccc4c3=O)c3c(n2)-c2cc(Cl)ccc2OC3)cc1 | -1% | 
2 | O=C(c1ccc2c(c1)N(Cc1ccccc1)C(=O)c1ccccc1S2(=O)=O)N1CCC(Cc2ccccc2)CC1 | 2.38% | 
3 | CC(=O)c1ccc(NC(=O)CSc2c(C(C)C)cnc3c2c(=O)n(C)c(=O)n3C)cc1 | -12.3% | 
4 | CCOc1ccc(OCC(=O)Nc2c3c(nn2C(C)(C)C)CS(=O)(=O)C3)cc1 | -17.5% | 
5 | COc1ccc(NC(=O)C/C(C)=N/NC(=O)c2cnccn2)cc1Cl | 0.369% | 
6 | Cc1ccccc1N1CCN(Cc2nc(Cc3ccccc3F)no2)CC1 | -9.05% | 
7 | Cc1cnc(NC(=O)C2CCCC2)s1 | -1.27% | 
8 | CCC1SC(CC)C(=O)N(CC(=O)NC2CCCCC2)C1=O (centres undefined) | 5.3% | 
9 | Cc1ccc2nc(-c3ccc(NC(=O)c4cccnc4)cc3)oc2c1 |  | 5.36 µM (active)
10 | COc1ccc(Nc2nc(-c3ccccc3)cs2)cc1 |  | 0.601 µM (active)
11 | Cc1ccccc1C(=O)N1CCC(C(=O)Nc2ccc(S(=O)(=O)N(C)C(C)C)cc2)CC1 | -2.3% | 
12 | Cc1ccc(CNC(=O)CCc2c(C)nc3nc(CNC(=O)OC(C)(C)C)nn3c2C)cc1 | -4.1% | 
13 | CCCCC12CN3CC(C)(CN(C1)C3c1ccc(O)c(OC)c1)C2=O (centres undefined) | -9.79% | 
14 | O=C(NC(Cc1ccccc1)C(=O)N1CCCC(C(F)(F)F)C1)c1ccccc1 (centres undefined) | -0.559% | 
15 | COc1cccc(/C=C2/SC(=S)N(CC(=O)NC3C=CS(=O)(=O)C3)C2=O)c1 (centres undefined) |  | 6.75 µM (active)
16 | COc1ccc(C2c3c(oc4ccccc4c3=O)C(=O)N2Cc2ccc3c(c2)OCO3)cc1 (centres undefined) | -4.43% | 
17 | Cc1[nH]n(-c2ccc([N+](=O)[O-])cc2)c(=O)c1C=NCCN1CCN(C(=O)c2ccccc2F)CC1 | -12% | 
18 | Cc1ccc(OCC(=O)Nc2ccc(Cl)c(-c3nc4ccccc4[nH]3)c2)cc1C | -14.1% | 
19 | COc1ccc(S(=O)(=O)NC(C)C(=O)N2CCCCCC2)cc1 (centres undefined) | 1.17% | 
20 | O=C(COC(=O)Cc1c[nH]c2ccccc12)NCCc1ccccc1 | 4.44% | 
21 | COc1ccc(S(=O)(=O)NCC2CCCN(C(=O)c3occc3C)C2)cc1 (centres undefined) | -1.96% | 
22 | O=C(N/N=C\c1ccc(Br)cc1)c1ccc(Cn2cccn2)o1 |  | 12 µM (active)
23 | CCOc1ccc2nc(N(CCN(C)C)C(=O)c3ccc4ccccc4c3)sc2c1 | 0.783% | 
24 | Fc1ccc(COc2ccc(-c3nnco3)cc2)cc1 |  | 13.5 µM (active)
25 | CC(C)CN(C(=O)CSc1nncn1C)C1CCS(=O)(=O)C1 (centres undefined) | 0.606% | 
26 | O=C(N/N=C\c1cccnc1)c1cc(-c2ccccc2)nc2c(Cl)cccc12 | -16.6% | 

Row | Structure (SMILES) | activity change, negative = inhibition | Potency
27 | CCOC(=O)C1CCCN(S(=O)(=O)c2cc(-c3cc(C)no3)ccc2OC)C1 (centres undefined) | 5% | 
28 | O=S(=O)(NCCCCCCNS(=O)(=O)c1c(F)cccc1F)c1ccc2c(c1)OCCO2 | 4.33% | 
29 | CC(C)CC(=O)N/C(N)=N/c1nc2ccccc2s1 |  | 0.953 µM (active)
30 | COc1ccc(CCNC(=O)COC(=O)Cc2cccc(F)c2)cc1 | -0.275% | 
31 | O=C(O)c1c(CNCc2cccc(F)c2)c2ccccc2n1Cc1ccccc1 | -11.7% | 
32 | CCN1CCc2nc3sc(C(=O)Nc4ccccc4OC(F)(F)F)c(N)c3cc2C1 | 0.475% | 
33 | O=C(Nc1cccc(O)c1)c1ccc(C(=O)c2ccccc2)o1 |  | 6.75 µM (active)
34 | O=C(Nn1c(SCc2ccc([N+](=O)[O-])cc2)nc2ccccc2c1=O)c1ccc(F)cc1 |  | 16.9 µM (active)
35 | COc1cccc(CNC(=O)CN2C(=O)NC(Cc3ccccc3)(c3ccccc3)C2=O)c1 (centres undefined) | 0.778% | 
36 | COc1ccc(-c2onc(C)c2C)cc1S(=O)(=O)NCCc1ccccc1 | -11.2% | 
37 | Cc1ccc(C(=O)Nc2ccc(C(=O)O)cc2)cc1S(=O)(=O)Nc1ccccc1 | -16.6% | 
38 | CC1=C(c2ccc(C)cc2)S(=O)(=O)NC1=NCCCN1CCN(c2cc(C)ccc2C)CC1 | -0.583% | 
39 | CCOC(=O)C1=C(c2ccccc2)N=C2SCC(=O)N2C1c1ccc(O)c(OC)c1 (centres undefined) | -1.7% | 
40 | Cc1ccc(CNC(=O)CSC2=Nc3ccccc3C3=NC(C)C(=O)N23)cc1 (centres undefined) | -7.16% | 
41 | Cc1ccccc1CSc1nnc(-c2ccccc2)c(=O)[nH]1 |  | 19 µM (active)
42 | COc1ccc(CCc2nc(-c3cccs3)no2)cc1 |  | 19 µM (active)
43 | CCOc1ccc(C(C)NC(=O)CN2C(=O)NC3(CCCCC3)C2=O)cc1OCC (centres undefined) | -1.45% | 
44 | Cc1ccc(-c2onc(C)c2C)cc1S(=O)(=O)Nc1ccccn1 | -14.3% | 
45 | CCOc1cc(/C=N/NC(=O)CN2CCCCC2)ccc1O | 3.39% | 
46 | Cn1cc(S(=O)(=O)Nc2ccc(Cl)cc2Cl)c(=O)n(C)c1=O | -3.16% | 
47 | Brc1ccc(CN2CC[C@H]3C=CCc4cccc(c43)C2)cc1 | -0.129% | 
48 | Cc1cc2cc3c(N)[nH]nc3nc2cc1C |  | 4.78 µM (active)
49 | COc1ccc(NC(=O)COC(=O)c2n[nH]c3ccccc23)c(OC)c1 | -1.44% | 
50 | COc1ccc(NS(=O)(=O)c2cc3c4c(c2)CC(=O)N4CCC3)cc1Cl | -10.1% | 
51 | CCOC(=O)NC(=O)/C(C#N)=C\c1ccccc1 | -8.09% | 
52 | Cc1ccc(Cn2cc(CCC(=O)NCc3ccc(OC(C)C)cc3)c3ccccc32)cc1 | 3.04% | 

Row | Structure (SMILES) | activity change, negative = inhibition | Potency
53 | COc1ccc(OC)c(-c2csc(-c3c(N)c(C(=O)c4ccccc4)n4ccccc34)n2)c1 | 0.147% | 
54 | CCCS(=O)(=O)c1c(Nc2ccccc2C)sc(C(=O)c2ccccc2)c1N | 1.11% | 
55 | Cc1ccc(Cl)cc1NC(=O)CCS(=O)(=O)c1ccc(Br)s1 | -5.76% | 
56 | S=C(NNC(=S)NC1CC2CCC1C2)NC1CC2C=CC1C2 (centres undefined) | -0.235% | 
57 | CN(C)c1cccc(C(=O)N2CCC(n3nccc3NC(=O)C3CCOC3)CC2)c1 (centres undefined) | -0.997% | 
58 | COc1ccc(C2CC(c3cccs3)=NN2c2nc(C)c(C(C)=O)s2)cc1OC (centres undefined) | 2.84% | 
59 | O=C1C2C3C=CC(C4CC34)C2C(=O)N1/N=C/c1ccc(-c2ccccc2[N+](=O)[O-])o1 (centres undefined) |  | 10.7 µM (active)
60 | Cc1cc(C)nc(NS(=O)(=O)c2ccc(N/C=C\C(=O)c3cccs3)cc2)n1 | -7.27% | 
61 | O=S(=O)(c1cccs1)N1CCN(CCOc2ccccc2)CC1 | -0.715% | 
62 | Cc1ccc(N2CCN(C(=O)CCc3c(C)nc4c(c3C)c(=O)n(C)c(=O)n4C)CC2)c(C)c1 | -0.374% | 
63 | CCOC(=O)c1cccc(NC(=O)c2cc(CN3CCCC3)on2)c1 | -19.1% | 
64 | COc1cc(SC)ccc1C(=O)NCCOc1ccccc1Cl |  | 6.01 µM (active)
65 | O=C(COC(=O)CCC(=O)c1cccs1)NCc1ccco1 | 2.32% | 
66 | CCOc1ccc(NC(=O)CN(C)C(=O)c2cccc(S(=O)(=O)N3CCCC3)c2)cc1OCC | 2.17% | 
67 | CCN(CC)CCCNC(=O)COc1ccc2oc3c(c2c1)CCCC3 | -2.85% | 
68 | CCOC(=O)c1c(C)[nH]c(C)c1S(=O)(=O)NCC(=O)NCc1cccc(C)c1 | -1.22% | 
69 | COc1ccc(S(=O)(=O)N2CCN(C(=O)NC3CCCCC3)CC2)cc1 | 1.01% | 
70 | Cc1ccc2nc(COc3cccc(NC(=O)c4cccc(Cl)c4)c3)cc(=O)n2c1 | -1.22% | 
71 | COc1cc(OC)c(NC(=O)c2nc(-c3ccncc3)no2)cc1Cl | -1.54% | 
72 | O=C(NCCc1cccc(F)c1)C1CCCN(c2nc3ccccc3s2)C1 (centres undefined) | -1.62% | 
73 | CCOc1cc(/C=N/NC(=O)c2cc(-c3ccccc3)nc3ccccc23)ccc1O |  | 16.9 µM (active)
74 | CN1C(=O)c2cccc3c(N)ccc(c23)C1=O | -5.13% | 
75 | COc1ccc(Br)cc1C(=O)Nc1cccc(C)c1C | 3.91% | 
76 | COc1cc(OC)cc(C(=O)OCC(=O)Nc2ccc(F)cc2F)c1 | -1.29% | 
77 | O=C1/C(=C\c2cccnc2)CN(Cc2ccccc2)C/C1=C\c1cccnc1 | 0.472% | 
78 | COc1cccc(Nc2nnc(SCC(=O)N3CC(C)OC(C)C3)s2)c1 (centres undefined) |  | 21.3 µM (active)

Row | Structure (SMILES) | activity change, negative = inhibition | Potency
79 | O=S(=O)(c1ccc(Sc2nnc3ccccn23)nc1)N1CCOCC1 | 1.11% | 
80 | O=C1Nc2cc(C(=O)N3CCC(N4CCCCC4)CC3)ccc2S/C1=C\c1ccccc1 | -1.4% | 
81 | CN(C(=O)COC(=O)CCCc1c[nH]c2ccccc12)c1c(N)n(Cc2ccccc2)c(=O)[nH]c1=O | 4.71% | 
82 | S=C(NNC(=S)NC1CC2C=CC1C2)NC1CC2C=CC1C2 (centres undefined) | 0.443% | 
83 | COc1ccc(-n2cnc3cc(NCc4ccco4)ccc32)cc1 |  | 7.57 µM (active)
84 | O=C1CCNCCN1[C@H](CO)Cc1ccccc1 | 1.19% | 
85 | COC(=O)c1ccccc1NC(=S)NC(=O)c1ccccc1F | -17.6% | 
86 | COc1cccc(NC(=O)CS(=O)(=O)c2cn(CC(=O)N3CCOCC3)c3ccccc23)c1 | -3.28% | 
87 | Cc1ccc(-n2nc3ccc(NC(=O)/C=C/c4ccco4)cc3n2)cc1C |  | 9.53 µM (active)
88 | CCCCC(=O)Nc1cc(C)c2c(=O)oc3ccccc3c2n1 | -17.8% | 
89 | CC1CCC2(CC1)N=C(c1ccccc1)C(=O)N2CC(=O)Nc1ccc(F)c(Cl)c1 (centres undefined) | -0.323% | 
90 | O=[N+]([O-])c1cccc(C2=NCCS2)c1 | -8.97% | 
91 | COc1ccc(C(=O)NNC(=S)NC(=O)c2ccccc2)cc1 | -0.103% | 
92 | CNC(=S)NNC(=O)c1sccc1OCc1ccccc1 | 0.426% | 
93 | O=C(Nc1ccc(S(=O)(=O)N2CCc3ccccc3C2)cc1)c1ccccc1 | 0.419% | 
94 | CC1CN/C(=C\C(=O)c2ccc(Br)cc2)C(=O)N1 (centres undefined) |  | 1.9 µM (active)
95 | CC(=O)Nc1ccc(NC(=O)C2CCCN(S(=O)(=O)c3ccc4c(c3)CCCC(=O)N4)C2)cc1 (centres undefined) | 3.09% | 
96 | COc1ccc2nc(Nc3nc(-c4ccncc4)cs3)sc2c1 |  | 1.51 µM (active)
97 | O=C(Cn1cnc2c(oc3ccccc32)c1=O)Nc1ccc(OC(F)(F)F)cc1 | 1.89% | 
98 | COc1ccccc1C(=O)NCCC(=O)N(C)Cc1cccnc1 | -1.3% | 
99 | CC(=O)N1CCN(C(=O)Nc2cccc(C(F)(F)F)c2)CC1 | -0.34% | 
100 | c1ccc(-c2ccc(OCCN3CCOCC3)cc2)cc1 |  | 16.9 µM (active)
101 | Cc1cnc(NC(=O)c2ccc(Cl)nc2)s1 |  | 12 µM (active)
102 | CCOc1ccc(N(CC)C(=O)C2CCN(S(=O)(=O)c3cccc4nonc34)CC2)cc1 | 5.23% | 
103 | Cc1cc(NC(=O)c2ccccc2C)no1 |  | 15.1 µM (active)
104 | CCOCCCN(C(=O)Cn1nnc(-c2ccc(OC)c(OC)c2)n1)C(CC)C(=O)NC1CCCC1 (centres undefined) | -2.8% | 
